{"source": "PubChem BioAssay (NCATS)", "note": "Values joined by “and” are separate entries in the source; they are usually repeats but may differ in a detail not shown here. Equal values may be shown once. Inconclusive results are not listed. Active and inactive are the calls of the source. Unless noted, the call rests on the fitted dose curve; in most records, active means well fitted curve in the direction sought with a large enough effect; inconclusive means small, poorly fitted or top-dose-only effect, or another doubt; inactive means no such curve, though single readings can be large; an effect the other way counts as inactive or inconclusive.", "data": [{"system": "not listed separately", "assay": "qHTS assay for small molecule antagonists of the retinoid-related orphan receptor gamma (ROR-gamma) signaling pathway - cell viability counter screen (AID 720652; active means well fitted curve in the direction sought with a large enough effect in the repeat runs; an effect the other way counts as inactive or inconclusive;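 further: compound exposure lasted 16 hr before ATP read; on the % scale 0 is the no-effect control and ±100 the full control effect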)", "settings": "RORgamma reporter cell line viability counter screen; series mostly up to 92.2 µM", "method_in_brief": "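Luminescence from CellTiter-Glo after 30 min at room temperature reported cellular ATP as the cytotoxicity measure. Cells were the CHO reporter line with doxycycline-induced ROR-gamma expression, exposed to compound for 16 hr at 37 C.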", "values": [{"smiles": "CCn1cc(C(=O)O)c(=O)c2ccc(C)nc21", "Potency": "inactive"}, {"smiles": "CC(=O)c1ccc(S(=O)(=O)NC(=O)NC2CCCCC2)cc1", "Potency": "inactive"}, {"smiles": "CN(C)CCC(c1ccccc1)c1ccccn1", "note": "(stereo unspecified)", "Potency": "inactive"}, {"smiles": "O=c1cc(-c2ccc(O)cc2)oc2cc(O)cc(O)c12", "Potency": "inactive"}, {"smiles": "CC(=O)O[C@]1(C(C)=O)CC[C@H]2[C@@H]3C=C(Cl)C4=CC(=O)[C@@H]5C[C@@H]5[C@]4(C)[C@H]3CC[C@@]21C", "Potency": "inactive"}, {"smiles": "CCCCC1C(=O)N(c2ccccc2)N(c2ccccc2)C1=O", "Potency": "inactive"}, {"smiles": "O=C1NC(=O)C(c2ccccc2)(c2ccccc2)N1", "Potency": "inactive"}]}, {"system": "not listed separately", "assay": "qHTS assay for small molecule agonists of the antioxidant response element (ARE) signaling pathway measured by Nrf2-dependant transcriptional activity - cell viability counter screen (AID 720653; active means well fitted curve in the direction sought with a large enough effect in the repeat runs; an effect the other way counts as inactive or inconclusive; further: on the % scale 0 is the no-effect control and ±100 the full control effect)", "settings": "ARE-bla HepG2 viability, CellTiter-Glo ATP luminescence, 16 h; max response: hits give low values", "method_in_brief": "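ARE-bla HepG2 cells (2,000/well) rested 5 hrs at 37C/5% CO2, then exposed to compounds in DMSO for 16 hrs. Viability was read in the same wells as intracellular ATP by luminescence, 30 min at room temperature after reagent addition.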", "values": [{"smiles": "CCn1cc(C(=O)O)c(=O)c2ccc(C)nc21", "max response": "11.7% (inactive) and 3.46% (inactive)"}, {"smiles": "CC(=O)c1ccc(S(=O)(=O)NC(=O)NC2CCCCC2)cc1", "max response": "2.45% (inactive) and -5.62% (inactive)"}, {"smiles": "CN(C)CCC(c1ccccc1)c1ccccn1", "note": "(stereo unspecified)", "max response": "-6.47% (inactive)"}, {"smiles": "O=c1cc(-c2ccc(O)cc2)oc2cc(O)cc(O)c12", "max response": "-5.98% (inactive) and -9.88% (inactive)"}, {"smiles": "CC(=O)O[C@]1(C(C)=O)CC[C@H]2[C@@H]3C=C(Cl)C4=CC(=O)[C@@H]5C[C@@H]5[C@]4(C)[C@H]3CC[C@@]21C", "max response": "-29.6% (inactive) and -20.9% (inactive)"}, {"smiles": "CC(=O)N[C@@H](CS)C(=O)O", "max response": "3.38% (inactive)"}, {"smiles": "CCCCC1C(=O)N(c2ccccc2)N(c2ccccc2)C1=O", "max response": "4.44% (inactive) and 1.83% (inactive)"}, {"smiles": "O=C1NC(=O)C(c2ccccc2)(c2ccccc2)N1", "max response": "-13.1% (inactive) and -3.11% (inactive) and 0.97% (inactive)"}]}, {"molecular_target": "Hexokinase-4 (Homo sapiens) + Glucokinase regulatory protein (Homo sapiens) (UniProt P35557+Q14397)", "sequence (P35557 whole entry, looked up)": "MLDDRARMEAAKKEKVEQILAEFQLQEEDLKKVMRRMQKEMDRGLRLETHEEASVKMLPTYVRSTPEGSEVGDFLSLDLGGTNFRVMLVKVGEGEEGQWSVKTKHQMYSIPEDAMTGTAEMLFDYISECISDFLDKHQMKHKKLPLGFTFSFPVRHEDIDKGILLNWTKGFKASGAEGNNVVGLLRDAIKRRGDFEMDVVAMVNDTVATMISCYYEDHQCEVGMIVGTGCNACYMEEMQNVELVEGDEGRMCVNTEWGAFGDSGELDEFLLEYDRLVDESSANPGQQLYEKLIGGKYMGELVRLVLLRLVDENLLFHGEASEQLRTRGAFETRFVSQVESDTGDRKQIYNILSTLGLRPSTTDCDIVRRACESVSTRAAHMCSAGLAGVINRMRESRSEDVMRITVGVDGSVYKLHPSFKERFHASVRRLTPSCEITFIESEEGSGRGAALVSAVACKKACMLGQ", "sequence (Q14397 whole entry, looked up)": "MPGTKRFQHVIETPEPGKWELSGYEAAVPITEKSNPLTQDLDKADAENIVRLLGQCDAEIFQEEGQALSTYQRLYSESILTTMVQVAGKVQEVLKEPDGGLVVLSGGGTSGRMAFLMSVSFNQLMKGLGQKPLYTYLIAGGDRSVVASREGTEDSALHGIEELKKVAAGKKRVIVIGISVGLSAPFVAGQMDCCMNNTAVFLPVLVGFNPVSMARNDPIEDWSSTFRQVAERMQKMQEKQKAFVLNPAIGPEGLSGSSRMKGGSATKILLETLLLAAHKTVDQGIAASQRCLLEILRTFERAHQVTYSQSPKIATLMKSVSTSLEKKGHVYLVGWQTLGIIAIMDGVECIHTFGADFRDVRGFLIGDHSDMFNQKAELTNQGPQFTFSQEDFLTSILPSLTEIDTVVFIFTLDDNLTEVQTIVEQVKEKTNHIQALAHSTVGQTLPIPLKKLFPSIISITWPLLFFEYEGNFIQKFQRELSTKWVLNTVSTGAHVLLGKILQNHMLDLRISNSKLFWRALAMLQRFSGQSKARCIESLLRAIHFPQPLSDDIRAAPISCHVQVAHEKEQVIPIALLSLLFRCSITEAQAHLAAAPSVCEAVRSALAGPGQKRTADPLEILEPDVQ", "assay": "qHTS assay for inhibitors of recombinant human GCK-GKRP interaction: ADP-Glo assay (AID 743206);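 further: plate controls were DMSO plus enzyme for no effect and no enzyme for full effect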", "settings": "ADP-Glo luminescence, 60 min, 0% = vehicle-only wells with enzyme present; series mostly up to 76.9 µM", "method_in_brief": "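GST-GCK and FLAG-GKRP (15 nM each in the dispensed mix, with 2 uM S6P) react with 0.4 mM ATP and 5 mM glucose (final) in Hepes pH 7.6 for 60 min at room temperature. ADP is measured by ADP-Glo luminescence.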", "values": [{"smiles": "Clc1ccc(C(c2ccc(Cl)cc2)n2cc[n+](CC(OCc3ccc(Cl)cc3Cl)c3ccc(Cl)cc3Cl)c2)cc1", "note": "(stereo unspecified)", "outcome": "inactive"}, {"smiles": "COc1ccccc1N1CCN(CCCNc2cc(=O)n(C)c(=O)n2C)CC1", "outcome": "inactive"}, {"smiles": "NCCS", "outcome": "inactive"}, {"smiles": "COC(=O)[C@@H]1[C@H]2C[C@H]3c4[nH]c5ccccc5c4CCN3C[C@@H]2CC[C@@H]1O", "outcome": "inactive"}, {"smiles": "CCN(CC)CCNC(=O)c1ccc(N)cc1", "outcome": "inactive"}, {"smiles": "CC(=O)c1ccc(S(=O)(=O)NC(=O)NC2CCCCC2)cc1", "outcome": "inactive"}, {"smiles": "Clc1ccc(Cn2c(CN3CCCC3)nc3ccccc32)cc1", "outcome": "inactive"}, {"smiles": "CN(C)CCC(c1ccccc1)c1ccccn1", "note": "(stereo unspecified)", "outcome": "inactive"}, {"smiles": "O=c1cc(-c2ccc(O)cc2)oc2cc(O)cc(O)c12", "outcome": "inactive"}, {"smiles": "CC(=O)O[C@]1(C(C)=O)CC[C@H]2[C@@H]3C=C(Cl)C4=CC(=O)[C@@H]5C[C@@H]5[C@]4(C)[C@H]3CC[C@@]21C", "outcome": "inactive"}, {"smiles": "CCCCCN(C)CCC(O)(P(=O)(O)O)P(=O)(O)O", "outcome": "inactive"}, {"smiles": "CC(=O)N[C@@H](CS)C(=O)O", "outcome": "inactive"}, {"smiles": "CC1(C)CCC2=C(O1)c1ccccc1C(=O)C2=O", "outcome": "inactive"}, {"smiles": "CCCCC1C(=O)N(c2ccccc2)N(c2ccccc2)C1=O", "outcome": "inactive"}, {"smiles": "O=C1NC(=O)C(c2ccccc2)(c2ccccc2)N1", "outcome": "inactive"}]}, {"system": "not listed separately", "assay": "qHTS Assay for Identifying Gametocytocidal Compounds (AID 743244); further: potency means the concentration at half of the fitted maximal effect;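 on max response: on the % scale 0 is the no-effect control and ±100 the full control effect; actives lower the fluorescent signal which means gametocytes are killed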", "settings": "P. falciparum 3D7 stage III-V gametocytes, alamarBlue, 72 h; max response: hits give low values", "method_in_brief": "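Fluorescence at Ex 525/Em 598 nm, recorded 24 h after alamarBlue addition, reports residual metabolic activity of 3D7 gametocytes (stages III–V) following 72 h compound exposure at 37 °C, 5% CO2.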", "values": [{"smiles": "COc1ccc(C2CC(c3ccccc3)=NN2c2ccc(S(N)(=O)=O)cc2)cc1", "note": "(stereo unspecified)", "max response": "-8.6% (inactive)"}, {"smiles": "Cc1nc(N)sc1-c1ccnc(Nc2ccc(N3CCOCC3)cc2)n1", "max response": "-1.3% (inactive)"}, {"smiles": "CCn1cc(C(=O)O)c(=O)c2ccc(C)nc21", "max response": "5.72% (inactive) and 15.6% (inactive)"}, {"smiles": "N#Cc1ccc(NC(=O)Nc2ccccc2Br)c2n[nH]nc12", "max response": "26.2% (inactive)"}, {"smiles": "O=C(Nc1ccccc1-c1cn2c(CN3CCNCC3)csc2n1)c1cnc2ccccc2n1", "Potency": "3.72 µM (active)"}, {"smiles": "c1ccc2c(-c3cnn4cc(-c5ccc(N6CCNCC6)cc5)cnc34)ccnc2c1", "Potency": "3.72 µM (active)"}, {"smiles": "COc1ccccc1N1CCN(CCCNc2cc(=O)n(C)c(=O)n2C)CC1", "max response": "9.05% (inactive) and -4.71% (inactive) and 2.95% (inactive)"}, {"smiles": "O=c1cc(N2CCOCC2)oc2c(-c3cccc4c3sc3ccccc34)cccc12", "max response": "-22.3% (inactive)"}, {"smiles": "CC(C)C(=O)Nc1ncc(-c2cc(C(F)F)nn2-c2c(Cl)cccc2Cl)s1", "max response": "17% (inactive)"}, {"smiles": "NCCS", "max response": "-3.42% (inactive) and 10.4% (inactive) and 19.2% (inactive)"}, {"smiles": "COC(=O)[C@@H]1[C@H]2C[C@H]3c4[nH]c5ccccc5c4CCN3C[C@@H]2CC[C@@H]1O", "max response": "29.3% (inactive) and 18.6% (inactive)"}, {"smiles": "CCN(CC)CCNC(=O)c1ccc(N)cc1", "max response": "34.9% (inactive)"}, {"smiles": "CC(=O)c1ccc(S(=O)(=O)NC(=O)NC2CCCCC2)cc1", "max response": "-4.23% (inactive) and -12.4% (inactive)"}, {"smiles": "CN(C)CCC(c1ccccc1)c1ccccn1", "note": "(stereo unspecified)", "max response": "15.2% (inactive)"}, {"smiles": "O=c1cc(-c2ccc(O)cc2)oc2cc(O)cc(O)c12", "max response": "0.431% (inactive)"}, {"smiles": "O=C(Nc1cc(Cl)cc2c1[nH]c1cnccc12)c1cccnc1", "max response": "1.52% (inactive)"}, {"smiles": "O=c1cc(CN2CCOCC2)occ1OCCCCCSc1ccnc2cc(C(F)(F)F)ccc12", "max response": "18.6% (inactive)"}, {"smiles": "CC(=O)O[C@]1(C(C)=O)CC[C@H]2[C@@H]3C=C(Cl)C4=CC(=O)[C@@H]5C[C@@H]5[C@]4(C)[C@H]3CC[C@@]21C", "max response": "5.83% (inactive)"}, {"smiles": "Cc1ccc(F)c(NC(=O)Nc2ccc(-c3cccc4[nH]nc(N)c34)cc2)c1", "max response": "19.5% (inactive)"}, {"smiles": "CC(=O)N[C@@H](CS)C(=O)O", "max response": "4.68% (inactive) and -17% (inactive)"}, {"smiles": "CC1(C)CCC2=C(O1)c1ccccc1C(=O)C2=O", "Potency": "2.82 µM (active)"}, {"smiles": "CCCCC1C(=O)N(c2ccccc2)N(c2ccccc2)C1=O", "max response": "-1.91% (inactive) and -0.936% (inactive) and 31.1% (inactive)"}, {"smiles": "CS(=O)c1ccc(-c2nc(-c3ccc(F)cc3)c(-c3ccncc3)[nH]2)cc1", "note": "(stereo unspecified)", "max response": "1.2% (inactive)"}, {"smiles": "CN(C)Cc1ccc(-c2nc3cccc4c3n2CCNC4=O)cc1", "max response": "13% (inactive)"}, {"smiles": "CC(C)(C)c1cc(C(=O)O)c(NC(=O)Nc2ccc3[nH]ncc3c2)s1", "max response": "39.1% (inactive)"}, {"smiles": "O=C1NC(=O)C(c2ccccc2)(c2ccccc2)N1", "max response": "-6.42% (inactive) and 2.98% (inactive) and 10.3% (inactive)"}]}]}
